In the library only some 5.5% were active in any assay of this set; here they are far more common.
Giardia kill: Giardia lamblia killing | Giardia lamblia trophozoite viability | activity change, % at 7.66 µM, hits read low | 340,000 tested, 0.15% active | AID 540267; in the data active means activity change below about -80%; inconclusive means between about -30% and that limit;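 further: parasites exposed to compound for two days anaerobically before the ATP read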
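Trophozoite viability was measured as ATP-dependent luminescence, read 15-30 min after reagent addition. Before that, parasites at 100 cells/well were exposed to compounds for 48 h, anaerobically, at 37 deg C.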
FBPA coupling cs: coupling enzyme interference in Giardia aldolase counter-screen; AID 2472; activity change, negative = inhibition, % at 58.2 µM, hits read low; 290,000 tested, 0.67% active; coupling enzyme system counterscreen, AmpLite Red fluorescence; in the data active means activity change below about -30%
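Counterscreen lacking aldolase: glyceraldehyde-3-phosphate coupling-enzyme reagent preincubated 10 min at RT with compound (at 57.5 uM final), then substrate/coupling system with AmpLite Red added; fluorescence read at 525/598 nm after 20 min RT.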
ELG1 repair inh: inhibitors of ELG1-dependent DNA repair in HEK293T cells. AID 504467. 330,000 tested, 2.3% active. HEK293T ELG1-luciferase reporter, luminescence, 16 h; DNA damage induced by 5-fluorouridine. Potency, µM (doses to about 46.1 µM), inactives show at the highest dose activity change, negative = inhibition, hits mostly inhibitors; further: potency means the concentration at half of the fitted maximal effect; nearly all actives have a fitted effect of over 55% in size
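DMSO vehicle served as the neutral condition. Each well held 2,000 cells given 5-fluorouridine plus compound; after 16 hr at 37 °C/5% CO2, ONE-Glo was added and luciferase measured 30 min later.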
Sfp inh: inhibitors of Bacillus subtilis Sfp phosphopantetheinyl transferase | Q9F4F7 | Biochemical Sfp PPTase activity, qHTS | Potency, µM, for inactives: largest response in the series, negative = inhibition, most hits filed as inhibitors | 310,000 tested, 3.5% active | AID 1490;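 further: the enzyme is Sfp with the accession as filed and its product quenches rhodamine fluorescence; potency means the concentration at half of the fitted maximal effect; 0% = enzyme reaction without inhibitor and -100% = no enzyme wells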
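With Hepes-Na pH 7.6 buffer containing 10 mM MgCl2, Sfp (15 nM) modified BHQ-2-YbbR (12.5 uM) using rhodamine-CoA (5 uM). Two reads 30 minutes apart at 525/598 nm yielded each well's rate.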
* marks the source's active call; other numbers are inactive results; ! = not active in a repeat. Unless noted, the call rests on the fitted dose curve; in most records, active means well fitted curve in the direction sought with a large enough effect; inconclusive means small, poorly fitted or top-dose-only effect, or another doubt; inactive means no such curve, though single readings can be large; an effect the other way counts as inactive or inconclusive. Unless noted, on the % scale 0 is the no-effect control and ±100 the full control effect.

`CCc1ccc(Nc2n[n+](C)c(-c3ccc(C(=O)O)cc3)s2)cc1` gave FBPA coupling cs -1, ELG1 repair inh 13% and Sfp inh 11%.
Screening Cc1noc(C)c1C(=O)N1CCC[C@@]2(CCN(Cc3ccc(C#N)cc3)C2)C1 returned FBPA coupling cs -1 and Sfp inh 5%.
COc1cccc(N2C(=O)CC(Sc3nc(C)cc(C)n3)C2=O)c1 (stereo not given) was read as Giardia kill -2, FBPA coupling cs 1, ELG1 repair inh -7% and Sfp inh -1%.
For CCOc1cccc(-c2cc(C(=O)Nc3ccon3)c3ccccc3n2)c1 the results were Giardia kill -15, FBPA coupling cs -11, ELG1 repair inh 13µM* and Sfp inh -5%.
For CCOC(=O)N1CCC(NC(=O)c2ccc(CO)c(C(=O)NC3CCN(C(=O)OCC)CC3)c2)CC1 the results were Giardia kill 24, FBPA coupling cs -1, ELG1 repair inh 7% and Sfp inh 20%.
COc1ccc(Cl)cc1NC(=O)C1CCCN(c2ncnc3c2nc2n3CCCCC2)C1 (stereo not given) was read as Giardia kill 3, FBPA coupling cs -9, ELG1 repair inh inconclusive and Sfp inh 2%.
`CCCCn1c(SCC(=O)NCCOC)nc2ccc(N3CCOCC3)cc2c1=O` gave Giardia kill -6, FBPA coupling cs -37*, ELG1 repair inh 11% and Sfp inh 10%.
CCC(C)NC(=O)/C(=C/c1ccco1)c1ccccc1 (stereo not given) was read as Giardia kill -20, FBPA coupling cs -15, ELG1 repair inh 14% and Sfp inh 3.2µM*.
Screening CCN(CC)C(=O)C1CCCN(C/C=C/c2ccccc2)C1 (stereo not given) returned Giardia kill -5, FBPA coupling cs 1, ELG1 repair inh 9% and Sfp inh -30%.
Screening CC(C)OC(=O)CNc1n[nH]c(=S)[nH]c1=O returned Giardia kill 5, FBPA coupling cs 1, ELG1 repair inh -16% and Sfp inh 45µM*.
`COc1cccc(CNc2ccc(N3CCCCC3)cc2)c1OC` gave Giardia kill 11, FBPA coupling cs -34*, ELG1 repair inh 0% and Sfp inh 2.8µM*.
NCCOB(c1ccccc1)c1ccccc1 was read as FBPA coupling cs 15 and Sfp inh 56µM*!.
`COc1cccc(CNC(=O)C2CCN(S(=O)(=O)N3CCC(C)CC3)CC2)c1` gave Giardia kill -2, FBPA coupling cs 2, ELG1 repair inh inconclusive and Sfp inh 10%.
CC(=O)c1ccc(N2CCN(C(=O)CCCn3c(=O)[nH]c4ccc(Br)cc4c3=O)CC2)cc1 was read as Giardia kill -13, FBPA coupling cs 3, ELG1 repair inh 18µM* and Sfp inh 3%.
For COc1cc(/C=C/c2nnc3c4ccccc4ncn23)cc(OC)c1OC the results were Giardia kill -12, FBPA coupling cs 1, ELG1 repair inh 6.5µM* and Sfp inh 6%.
For Cc1ccc2nc(NC(=O)C3CCCN(S(=O)(=O)c4cccc5nonc45)C3)sc2c1 (stereo not given) the results were FBPA coupling cs 0, ELG1 repair inh 7.3µM* and Sfp inh 0%.
Screening COc1ccc(N2CCN(C(=O)CCCSc3nc4ccccc4[nH]3)CC2)cc1 returned Giardia kill 2, FBPA coupling cs 2, ELG1 repair inh 23µM* and Sfp inh 2%.
For Cc1ccc(NC(=O)CN2CCN(c3ccccn3)CC2)c(Cl)c1 the results were Giardia kill -9, FBPA coupling cs -5, ELG1 repair inh 13% and Sfp inh 79µM*.
C=Cc1c(C)/c2[n-]/c1=C\c1[n-]c(c(CC)c1C)/C=c1\[n-]c3c(c1C)C(=O)C(C(=O)[O-])C=3c1[n-]c(c(C)c1CCC(=O)[O-])\C=2.[Cu].[Na+].[Na+] (stereo not given) was read as FBPA coupling cs -10 and Sfp inh 45µM*.
For COc1ccc(-c2nc(Cn3c(SCc4cccc(F)c4)nc4ccncc43)c(C)o2)cc1OC the results were Giardia kill -3, FBPA coupling cs 0, ELG1 repair inh inconclusive and Sfp inh inconclusive.
CCN(CC)CCCN=C1N[C@@H](c2cccc(C(F)(F)F)c2)C(C(=O)OC)=C(C)N1CC was read as Giardia kill 1 and ELG1 repair inh inconclusive.
For C=CCn1c(-c2c(C)nc3cc(C)ccn23)n[nH]c1=S the results were Giardia kill -8, FBPA coupling cs -1, ELG1 repair inh -3% and Sfp inh 1.8µM*.
`CC(C)c1ccc(/C=C2\CC/C(=C\C=N\N(C)C)C2=O)cc1` gave Giardia kill 16, FBPA coupling cs -3, ELG1 repair inh inconclusive and Sfp inh 79µM*.
Screening COC(=O)c1c(-c2cccc3ccccc23)csc1NC(=O)Cc1ccc(OC)c(OC)c1 returned Giardia kill 11, FBPA coupling cs 2, ELG1 repair inh 21µM* and Sfp inh -11%.
For O=C(CN1C(=O)NC(c2ccccc2)(c2ccccc2)C1=O)NCCc1ccc(F)cc1 the results were Giardia kill 13 and ELG1 repair inh -29%.
`COc1ccc(-c2cc(C(=O)N3CCCCCC3)c3ccccc3n2)c(OC)c1` gave Giardia kill -3, FBPA coupling cs 1, ELG1 repair inh inconclusive and Sfp inh 40µM*.
CCN(CC)c1ccc(NC2=C(Cl)C(=O)c3ccccc3C2=O)cc1 was read as Giardia kill -3, FBPA coupling cs -38*, ELG1 repair inh inconclusive and Sfp inh inconclusive.
Cc1cccc(N2CCN(C(=O)c3ccc(Cl)c(S(=O)(=O)NCc4ccco4)c3)CC2)c1C was read as Giardia kill -23, FBPA coupling cs 2, ELG1 repair inh 18µM* and Sfp inh -4%.
For COc1cccc(C(=O)Cn2c(Br)nc3c2c(=O)n(C)c(=O)n3C)c1 the results were Giardia kill 1, FBPA coupling cs 7, ELG1 repair inh inconclusive and Sfp inh inconclusive.
COc1ccc(C(=O)N2CCC[C@@]3(CCN(CC(C)C)C3)C2)cc1 was read as FBPA coupling cs 3 and Sfp inh 15%.
`Cc1cc2ccccn2c1C(=O)c1ccccc1F` gave Giardia kill 2, FBPA coupling cs -2, ELG1 repair inh -8% and Sfp inh 15%.
Screening CCCCC(CC)C(=O)Nc1ncc([N+](=O)[O-])s1 (stereo not given) returned Giardia kill -91*, FBPA coupling cs 2, ELG1 repair inh 18% and Sfp inh 6%.
`COC(=O)N1CCC2(CCN(C(=O)Nc3cccc(C#N)c3)CC2)CC1` gave FBPA coupling cs 1 and Sfp inh 25%.
Screening Cc1ccc(-c2cc(C(=O)Nc3nccs3)c3ccccc3n2)c(C)c1 returned Giardia kill -6, FBPA coupling cs -1, ELG1 repair inh 13µM* and Sfp inh -8%.
Screening Cc1ccc(NCc2cc3cc4c(cc3n(CC(=O)Nc3ccc(C)cc3)c2=O)OCCO4)cc1 returned Giardia kill 11.
For Cc1cc(-c2nnc(SCC(=O)Nc3ccc(C)c(C)c3)n2N)n[nH]1 the results were Giardia kill 32, ELG1 repair inh 23% and Sfp inh -13%.
